# Compound activity (PubChem)
# Many of the other results were omitted from the sample, so hits are more common in it than they were.
# KDM5B inhibitor – inhibitors of human KDM5B histone demethylase. Q9UGL1. KDM5B demethylase, FDH-coupled NADH fluorescence (FDH is formaldehyde dehydrogenase). Potency, µM (titrated, usually from 57.7 µM), actives largely listed as inhibitors. 220,000 tested, 2.6% active. AID 1347165; active = well fitted inhibition curve with a large enough effect; note: nearly all actives have a fitted effect of over 70% in size
#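 Inhibition is measured as reduced NADH fluorescence generation from FDH coupling to formaldehyde release. Truncated KDM5BΔAP at 200 nM final acts on H3K4me3 peptide (12.5 µM in substrate mix) in pH 7.5 HEPES buffer with Tween-20, 30 min, room temperature.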
# Numbers stand for hits; – = inactive.
SMILES,KDM5B inhibitor
COC(=O)[C@@H]1Cc2c([nH]c3ccccc23)[C@H]2C[C@@H](NC3CC3)C[C@@H](c3ccc(F)cc3)N21,–
Cc1ccccc1OCCN(C)C(=O)c1cc(=O)c2ccccc2o1,–
Cc1ccccc1-c1noc(-c2ccccc2C(=O)NCC2CCCO2)n1 (centres undefined),–
CC(Sc1ncnc2nc[nH]c12)C(=O)NCCc1c[nH]c2ccc(Cl)cc12 (centres undefined),–
COC(=O)NC(C)c1nc(-c2cccnn2)no1 (centres undefined),–
O=C(c1cnc2ccccn2c1=O)N1CC(=O)N(C2CCCCC2)CC(OCc2ccccc2)C1 (centres undefined),31.6µM
COCC(=O)N[C@H]1CCN(C(=O)COC)[C@H](C(=O)N[C@H](Cc2c[nH]c3ccccc23)C(=O)OC)C1,22µM
Cc1c(Cl)cccc1NC(=O)c1noc2c1CC(C)CC2 (centres undefined),–
CC1CCCN(S(=O)(=O)N(C)Cc2ccc3c(c2)OCCO3)C1 (centres undefined),–
Cc1ccccc1C(C)NC(=O)CSc1nc2cc([N+](=O)[O-])ccc2o1 (centres undefined),–
Cc1cccc(-c2cc(C(=O)O)c3c(Br)cccc3n2)c1,–
O=C(N[C@H]1CCN2C(=O)c3ccccc3NC(=O)[C@H]12)c1cccc(F)c1,–
COC(=O)[C@@H]1Cc2c([nH]c3ccccc23)[C@H]2C[C@@H](NCCNC(C)=O)C[C@@H](c3ccc(-c4ccccc4)cc3)N21,–
CCCCn1c(N)c(N(CCC)C(=O)Cn2c(CSC)nc3ccccc32)c(=O)[nH]c1=O,–
O=C(Nc1ccccc1C(F)(F)F)c1nn(-c2ccc(Cl)cc2)ccc1=O,–
COCCNc1ccc2nnc(C)n2n1,–
COc1cccc(C(=O)OCc2nc(N)c3ccccc3n2)c1,–
Cc1noc(C)c1S(=O)(=O)N(C)C(C)c1cc2ccccc2o1 (centres undefined),–
O=C(NCc1ccc(CN2CCCCC2)cc1)c1cc(=O)[nH]c2ccccc12,–
C/C(=N\NC(=O)C(c1ccccc1)c1ccccc1)c1cccs1,–
Cc1c(C(=O)Nc2ccc3oc(-c4cncc(Br)c4)nc3c2)cccc1[N+](=O)[O-],–
O=C(CCc1nc(-c2ccccc2)c(-c2ccccc2)o1)N1CCN(C(=O)C2CC2)CC1,–
O=C(c1ccsc1)N1CCC2(CC1)CN(c1ccncn1)CC2CO (centres undefined),–
COCC1CN(C2CCC2)CC12CCN(C(=O)C1CCC1)CC2 (centres undefined),–
COc1ccc(Cl)cc1NC(=O)Cn1c(N2CCC(C)CC2)nc(C)cc1=O,28µM
SMILES,KDM5B inhibitor
COc1ccc(CN2CCCC3(C2)CN(C)C(=O)O3)cc1C(=O)O (centres undefined),–
O=C(Cc1c(Cl)cccc1Cl)OCc1ccc(Cl)cc1Cl,–
Cc1cn2c(/C=C/C(=O)c3ccc(S(=O)(=O)N(C)C)cc3)c(C)nc2s1,–
COCC(C)NC(=O)CSc1cc(C)c2cccc(C)c2n1 (centres undefined),–
CCOC(=O)c1ccc(NC(=O)C2CCCN(c3ncnc4onc(C)c34)C2)cc1 (centres undefined),–
CCc1noc(-c2cccn3c(CNC(=O)c4ccoc4)nnc23)n1,14.1µM
Cc1cc(C)n(C2CCN(c3nccc(-c4ccccn4)n3)C2)n1 (centres undefined),–
CCCOc1cccc(-c2cc(C(=O)NC(C)C)c3ccccc3n2)c1,–
COc1cccc(C(=O)N2CCCC3(C2)NC(=O)N(Cc2ccc(C)cc2)C3=O)c1 (centres undefined),–
Cc1ccccc1OCC(=O)NCc1ccc(Cn2cccn2)cc1,–
O=C(NC1C2CC3CC(C2)CC1C3)c1cccc(F)c1 (centres undefined),–
COCCN1CCCCCC(O)c2cc(C(=O)NCCN3CCOCC3)ccc21 (centres undefined),–
CCn1nccc1C(=O)NCc1cc(C)cc2c(C)c(-c3ccccc3)[nH]c12,12.6µM
COc1ccc(-c2cc3nc4c(c(=O)n3[nH]2)CN(C(=O)c2ccc3[nH]ccc3c2)CC4)cc1,15.8µM
Cc1ccc(C2Cn3nnc(-c4noc(-c5ccccc5)n4)c3CO2)cc1 (centres undefined),–
COc1cc2c(cc1C(=O)N1CCC3(CC1)c1nc[nH]c1CCN3C)CCC2,–
CCc1ccc(NCc2ccc(OC)c(Cn3ccnc3)c2)cc1,–
Cc1cc(C)cc(N(C)C(=O)C2CCN(c3nc4ccccc4o3)CC2)c1,–
CN(C)c1ccc(CN2C[C@@H](CN3CCCCC3)[C@@H](CO)C2)cn1,28µM
COc1cccc(-c2noc(CC3CCN(C(=O)c4cccc(Cl)c4)CC3)n2)c1,–
Cc1c(Cl)cccc1NC(=O)N1CCN(C2=Nc3ccccc3Oc3ccccc32)CC1,–
CSc1ccc(-c2ccc3c(c2)C(=O)N2CC[C@H](NC(=O)c4cccs4)[C@H]2C(=O)N3)cc1,25µM
O=C(NC[C@H]1O[C@H](Cc2cc(-c3ccc(F)cc3)on2)CC[C@@H]1O)c1ccccc1F,–
Cc1ccc(C2Cn3nnc(-c4noc(-c5cccc(N(C)C)c5)n4)c3CO2)cc1 (centres undefined),22µM
COc1ccc(CN2CCCn3nc(C)c(-c4ccnn4C(C)C)c32)cc1O,–
SMILES,KDM5B inhibitor
CNC(=S)N/N=C/c1cccc([N+](=O)[O-])c1,–
CN(Cc1ccccc1)C(=O)c1ccnc(-c2nnc3ccc(N4CCOCC4)nn23)c1,–
CC(C)c1noc(-c2cccn3c(CNC(=O)c4cccc(Cl)c4)nnc23)n1,22µM
N#CC1CCN(C(=O)c2nc3sccn3c2Br)CC1,–
COc1ccc(Cl)cc1C(=O)NC(=S)Nc1nc(C)cc(C)n1,–
Cc1cnc2c(S(=O)(=O)NCCCOCC3CC3)cccc2c1,–
Cn1cc2c3c(cccc31)CN(C(=O)CC(C)(C)C)CC2,32µM
CN1CCN(C(=O)CN2C(=O)c3ccccc3C2c2cn(C)c3ccccc23)CC1 (centres undefined),–
CC(C)c1nnc(NC(=O)c2cc(-c3ccncc3)nc3ccccc23)s1,–
O=C(N[C@H]1CCN2C(=O)c3cc(-c4cccs4)ccc3NC(=O)[C@H]12)c1cccs1,32µM
Cc1ccc2c(c1)C/C(=C\c1cccnc1)C2=O,–
O=C1N(Cc2ccccc2)CCOC12CCN(Cc1cc(F)ccc1F)CC2,–
O=C1CCN(C(=O)C2CCN(C(=O)c3cccnc3)CC2)CCCCCCN1,–
O=C(COc1ccc(-c2ccccc2)cc1Cl)c1ccc[nH]1,–
Cc1ccc(CNC(=O)CSc2nnc3ccc(-c4ccc5c(c4)OCO5)nn23)cc1,–
O=C(c1cc(Br)cn2ccnc12)N1CCC(N2CCCCCC2=O)CC1,25µM
CCCN(C(=O)C(=O)c1c[nH]c2ccccc12)c1ccc(F)cc1,–
O=C(CSc1cnc2cc(S(=O)(=O)N3CCCCC3)ccc2n1)Nc1ccccc1,–
COc1ccc(CNC(=O)c2cc3c(N4CCCC4)nc(C)cn3n2)cc1,–
COc1ccccc1-c1cc(C(F)(F)F)nc(S(=O)(=O)CCCC(=O)Nc2ccccc2F)n1,–
O=C(NCc1cccs1)C1CCCN1c1nc2ncccc2o1 (centres undefined),–
COCCN1C(=O)c2cccn2CC1CNC(=O)Cc1cccc(F)c1 (centres undefined),–
COc1ccc(-c2nc(-c3nnn4c3COC(c3ccc(Cl)cc3)C4)no2)cc1OC (centres undefined),28µM
CN1C[C@H](C(=O)NCc2ccncc2)C[C@H]1c1cccc(C(F)(F)F)c1,–
CC1(C)C(=O)N(Cc2ccccc2)[C@H]2CN(Cc3ccncc3)C[C@H]2[S+]1(=O)[O-],–
SMILES,KDM5B inhibitor
O=C(COc1c(Cl)cccc1Cl)Nc1ccccc1N1CCCC1=O,–
O=C(C1CC1)N1CCC(N2C(=O)C3(CCCCC3)C2c2ccccc2)CC1 (centres undefined),–
Cc1ccc(C2Cn3nnc(-c4noc(-c5c(F)cccc5F)n4)c3CO2)cc1 (centres undefined),–
CC12CC3(C)CC(C)(C1)CC(N)(C2)C3,–
CCOc1cccc(CNC(=O)CCC2CCN(S(=O)(=O)c3ccccc3)CC2)c1,–
COc1ccc(-c2nc(Cn3c(-c4cccc(Cl)c4)nc(C)c(CCO)c3=O)c(C)o2)cc1,28µM
Cn1cc2c3c(cccc31)CN(C(=O)c1cccs1)CC2,–
CC[C@H]1CN(C(=O)NC2CCCCC2)CC[C@H]1CC(=O)NCc1ccco1,–
